Bioassay records from PubChem BioAssay.
Shiga toxin inh = inhibitors of Shiga toxin in Vero cells; Vero cells, Shiga toxin protein synthesis inhibition reporter; 9.2% of 290,000 active; inhibition, % at 38.7 µM; in the data active = inhibition mostly above about 28%, no sharp cut-off; inactive = mostly below about 43%; note: 0% is about no effect
Pf growth 96h = P. falciparum growth inhibition at 96 hours; P. falciparum luciferase reporter growth, 96 h; Potency, µM (titrated, usually from 28.7 µM), for the others: at the highest dose activity change, negative = inhibition, usual class: inhibitors; 6.9% of 320,000 active; note: potency is the fitted concentration of half-maximal effect; % is set by controls: 0 for no effect and ±100 for the full control effect
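Two parasite generations (96 h, 37 C, 5% CO2) of compound exposure in infected erythrocytes (0.05% parasitemia, 2% hematocrit). Luciferase-reporter P. falciparum; decreased luminescence indicates inhibited growth, aimed at apicoplast-acting delayed death.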
Cycloheximide cs = counter-screen for Shiga toxin inhibitors: cycloheximide protein synthesis inhibition | 12% of 300,000 active | cell reporter, cycloheximide protein synthesis inhibition counterscreen | max response, %; in the data active = max response mostly above about 13%, no sharp cut-off; inactive = mostly below about 14%; note: read at 38.3 µM for the half of the compounds with a filed dose; 0% is about no effect
LmPK inh = inhibitors of Leishmania mexicana pyruvate kinase; Potency, µM (highest dose often 57.5 µM), for the others: at the highest dose activity change, negative = inhibition, most hits filed as inhibitors; purified LmPK, Kinase-Glo ATP luminescence, 1 h; 0.37% of 290,000 active; Q27686; AID 1721; note: potency is the fitted concentration of half-maximal effect; % is set by controls: 0 for no effect and ±100 for the full control effect
Target sequence (Q27686 whole entry, looked up): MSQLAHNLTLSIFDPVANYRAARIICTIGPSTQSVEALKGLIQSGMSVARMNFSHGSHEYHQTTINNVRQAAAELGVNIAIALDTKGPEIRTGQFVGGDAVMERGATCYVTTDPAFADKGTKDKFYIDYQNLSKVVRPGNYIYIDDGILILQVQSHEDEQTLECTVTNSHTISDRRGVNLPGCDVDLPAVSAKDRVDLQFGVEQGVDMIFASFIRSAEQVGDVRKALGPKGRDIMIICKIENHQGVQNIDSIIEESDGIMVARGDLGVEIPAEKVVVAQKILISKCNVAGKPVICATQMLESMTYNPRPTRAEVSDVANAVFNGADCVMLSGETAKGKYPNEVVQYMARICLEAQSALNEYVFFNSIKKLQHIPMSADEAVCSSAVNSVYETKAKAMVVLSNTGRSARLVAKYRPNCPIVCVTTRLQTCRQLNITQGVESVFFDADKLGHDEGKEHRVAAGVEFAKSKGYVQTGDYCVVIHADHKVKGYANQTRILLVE
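Purified LmPK (0.1 nM) converted ADP (0.1 mM) to ATP with PEP (0.5 mM) in imidazole buffer pH 7.2 with KCl and MgCl2, 1 h at room temperature. ATP was read by Kinase-Glo luminescence; data normalized to uninhibited and no-enzyme controls.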
Pf growth 48h = inhibits P. falciparum growth in the first generation, 48 h. 5.9% of 310,000 active. P. falciparum luciferase growth in erythrocytes, 48 h. AID 504832. Potency, µM (series often up to 28.7 µM), inactives show top-dose activity change, negative = inhibition, hits mostly inhibitors; note: potency is the fitted concentration of half-maximal effect; % is set by controls: 0 for no effect and ±100 for the full control effect
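Parasite viability was followed by luminescence of a genomically integrated firefly luciferase. Cultures held 0.1% parasitemia at 2% hematocrit (final), incubated under 5% CO2 at 37 C.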
Numbers without * were called inactive; i = inactive; ? = inconclusive; nt = no result given; [ ] = remark or other dose. This is a sample that favours compounds with a hit; in the whole collection about 22% have one here. Unless noted, calls come from the whole dose curve; as a rule, active = well fitted inhibition curve with a large enough effect; inconclusive = small, poorly fitted or top-dose-only effect, or another doubt; inactive = no such curve, though single readings can be large or run the other way.

SMILES | Shiga toxin inh | Pf growth 96h | Cycloheximide cs | LmPK inh | Pf growth 48h
Cc1oc(-c2ccccc2F)nc1CS(=O)CC(=O)NC1CCCC1 (stereo not drawn) | 20 | 27% | 1 | -2% | 10%
COCCNC(=O)Nc1ccc2nc(C)sc2c1 | 64 | 23% | 13 | -2% | 19%
COc1ccc(/C=N/N=C/c2ccc(OC)c(O)c2)cc1O | 55 | 7% | 36* | -6% | ?
COc1ccc(C(=O)/C=C(\C)Nc2ccc3c(c2)OCO3)cc1 | i | 125% | 49* | -2% | 172%
Cc1cc(NC(=O)CSc2nc3ccsc3c(=O)n2NC(=O)c2ccccc2)no1 | 37* | 1% | 36* | -1% | 286%
CCC(C)N(C(=O)c1csnn1)C(C(=O)NCc1ccc(F)cc1)c1ccccc1F (stereo not drawn) | -4 | 2% | 2 | 0% | -12%
COc1cc2c(cc1OC)C(c1cccc([N+](=O)[O-])c1)N(C(=O)CCC(=O)O)CC2 (stereo not drawn) | 2 | 2% | -3 | 2% | -11%
O=C(Cc1ccc(F)cc1)NC(Cc1c[nH]c2ccccc12)C(=O)O (stereo not drawn) | -6 | 4% | -3 | 2% | 0%
CC(=O)n1cc([C@H]2C=C(C(=O)NCc3ccccc3)O[C@@H](OCCCCO)C2)c2ccccc21 | 1 | ? | -3 | 2% | 5.9µM*
COc1cccc(C(=O)NN2C(=S)N(c3ccccc3)C(=O)C2CC(N)=O)c1 (stereo not drawn) | 50* | 306% | 43* | -7% | 147%
Cc1ccc(-n2c([C@@H]3C[C@H]3c3ccccc3)n[nH]c2=S)cc1 | 22 | 2% | 8 | ? | 7%
CC(C)(C)c1csc(NNC(=O)c2ccc(Cl)cc2)n1 | 64* | ? | 29* | 2% | ?
CCOC(=O)C1CCN(Cc2cc(C(C)C)c(O)c(C(C)C)c2)CC1 | 14 | 0.41µM* | -5 | 0% | ?
CCC(Oc1ccccc1OC)C(=O)Nc1ccc2c(c1)OCCO2 (stereo not drawn) | 27 | 27% | 16* | -10% | 29%
O=C(NCc1ccc(F)cc1)Nc1ccc(Cl)cc1 | 59 | 1% | 36* | 0% | 60%
COc1ccc(-c2ncc(CN3CCN(CCC(C)C)C(CCO)C3)cn2)cc1 (stereo not drawn) | 66* | ? | 33* | 0% | 0%
CCc1ccc(-c2cc(C)no2)cc1S(=O)(=O)N1CCN(c2ccc(C(C)=O)cc2)CC1 | -5 | -1% | -6 | -13% | ?
COc1ccc(S(=O)(=O)N2CCCOC2CNC(=O)C(=O)NCc2ccco2)cc1 (stereo not drawn) | -2 | -29% | -3 | 5% | -2%
O=C(COC(=O)c1cncc(Br)c1)NCC12CC3CC(CC(C3)C1)C2 | nt | 4% | nt | nt | 15%
NC(=O)c1[nH]cnc1N | -3 | 5% | -3 | -15% | 19%
CCCn1c(=O)c(C(=O)N/N=C/c2ccc(F)cc2)c(O)c2ccccc21 | 2 | 33% | -2 | 1% | -3%
Cc1ccc(NC(=S)/N=C(\N)Nc2nc(C)c3cc(C)c(C)cc3n2)cc1C | 2 | 10µM* | 2 | 0% | ?
COC(=O)C1=C(c2ccc(OC)c(OC)c2)C[C@@H]2CC[C@H]1N2C(=O)NCCOc1ccccc1 | nt | ? | nt | nt | -16%
CCCOc1ccc(N2C(=O)CC(N(CCc3ccccc3)C(=O)c3ccccc3)C2=O)cc1 (stereo not drawn) | 14 | 25% | 21* | 0% | 1%
Cc1ccc(N2C(=O)C(Cl)=C(N3CCN(C)CC3)C2=O)c(C)c1 | 1 | 2.6µM* | -3 | 0% | ?
SMILES | Shiga toxin inh | Pf growth 96h | Cycloheximide cs | LmPK inh | Pf growth 48h
C[C@@H]1CC=C[C@H]2[C@H]1C(=O)N(Cc1ccccc1)[C@H]2c1ccc(-c2ccc(N(C)C)cc2)cc1F | 2 | ? | -1 | 0% | ?
COc1ccc(S(=O)(=O)Nc2cccc3cccnc23)cc1 | -8 | nt | 15 | nt | nt
CC(=O)Oc1ccc(/C=C2\N=C(C3CCCCC3)OC2=O)cc1 | -3 | ? | 4 | 4% | 9%
O=C1NCCN/C1=C\C(=O)c1cccc(Br)c1 | 72* | 171% | 34* | 0% | 63%
O=C(NCC(=O)N(CCc1ccccc1)C(C(=O)NC1CCCC1)c1cccnc1)c1ccco1 (stereo not drawn) | -3 | 3% | -1 | -6% | 15µM*
O=C(NCc1ccccc1)N[C@@H](Cc1c[nH]c2ccccc12)C(=O)O | -14 | -6% | -2 | 3% | 9%
COc1ccc(C(=O)Nc2ccc(S(=O)(=O)Nc3onc(C)c3C)cc2)c(OC)c1 | 33 | 62% | 3 | -2% | -4%
CC1CCC2(CC1)Nc1ccccc1C(=O)N2c1ccccc1 (stereo not drawn) | 35 | 56% | 13 | -2% | nt
CC(=O)c1ccc(N2CCN(S(=O)(=O)c3cc4[nH]c(=O)c(=O)[nH]c4cc3C)CC2)cc1 | 24* | -4% | 19* | -7% | 2.3µM*
Clc1ccc(-c2cn3c(n2)SCC3)cc1 | 162* | ? | 38* | 8% | i
COc1ccc(CN(C(=O)c2ccc(-c3ccccc3)[nH]2)C(C(=O)NCC2CCCO2)c2ccc(C)o2)cc1 (stereo not drawn) | -7 | 6.6µM* | -3 | -1% | 8.3µM*
COC(=O)C(C)n1cnc2c(cnn2-c2ccc(Cl)cc2)c1=O (stereo not drawn) | 69* | nt | 54* | 2% | 28%
CCN(CC)CC#CCOC(=O)[C@@](O)(c1ccccc1)C1CCCCC1 | nt | 12µM* | nt | nt | ?
COc1cc(CN2CCN(Cc3ccc(C(F)(F)F)cc3)CC2)cc(OC)c1OC | nt | ? | -1 | 0% | ?
O=Cc1cn(CCOc2ccccc2)c2ccccc12 | -7 | -15% | -3 | -1% | -9%
Cc1c(N)cccc1Cl | -9 | nt | -6 | nt | nt
O=C(NC1CCCc2ccccc21)c1cccc(S(=O)(=O)N2CCN(c3ccccc3)CC2)c1 (stereo not drawn) | -15 | nt | -1 | 9% | 10µM*
COc1ccc(CCN(C)Cc2ccc(C(=O)Nc3ccccc3)cc2)cc1OC | -24 | ? | 16 | -8% | ?
CCC(C)(C)NC(=O)C(c1ccc(OC)cc1)N(C(=O)CCC(=O)Nc1cc(C)on1)c1cc(OC)ccc1OC (stereo not drawn) | 7 | -15% | -3 | 4% | ?
O=C(c1ccccc1)n1nc(-c2ccccc2)nc1NCc1ccco1 | 14 | ? | 11 | 1% | nt
Cc1ccc(Cl)cc1N1CCN(C(=O)Cc2ccc(-n3c(=O)[nH]c4ccsc4c3=O)cc2)CC1 | -8 | -29% | -2 | -2% | -7%
COc1ccc(C(=O)Oc2ccc(N(C)S(=O)(=O)c3ccccc3)cc2)cc1[N+](=O)[O-] | 5 | 51% | -4 | 2% | 8%
CCCCOC(=O)c1ccc(NC(=O)CSc2nncn2C)cc1 | 41 | -14% | 25* | 2% | 27%
Clc1ccc(CNc2ncccn2)cc1 | 43* | 68% | 26* | -1% | 15%[0.00184 µM]
Brc1csc(/C=N/Nc2nc3ccccc3s2)c1 | 92* | 14% | 38* | -5% | 20%
CC1(C)CC(=O)C2=C(C1)OC(N)=C([N+](=O)[O-])C2c1cccs1 (stereo not drawn) | 9 | 4% | -1 | 5% | 0%
O=C(CCCc1c[nH]c2ccccc12)N[C@@H](Cc1c[nH]c2ccccc12)C(=O)O | 1 | 8.3µM* | 1 | -1% | 9.3µM*
COc1ccc(C(=O)NCc2ccc(-c3nc4ccccc4s3)cc2)cc1 | 44 | 35% | 44* | 0% | 79%
